The results in this text go back to PubChem BioAssay (NCI).

This is part of a sample that, as a whole, favours compounds with a hit. Of some 83,000 tested, about 20% had one in any assay.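 48-hour exposure, single concentration, 96-well plates; percent growth endpoint where 0 means no net growth. Active: below 10.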 A number with no mark means an inactive call. Active and inactive are the calls of the source.

Test systems include NCI-H23 lung; NCI-H226 lung; NCI-H322M lung; HOP-62 NSCLC; NCI-H460 lung; A549/ATCC NSCLC; 786-0 renal; COLO 205 colon; DU-145 prostate; K-562 leukemia; MALME-3M melanoma; MDA-MB-231 breast; RXF 393 renal; SF-268 CNS; SF-295 CNS; SF-539 CNS; UACC-257 melanoma; M14 melanoma; HCT-15 colon; NCI-H522 lung.
Holding throughout (experiment): NCI-60 one-dose screen, 48 h (100 = growth as untreated, 0 = no growth, -100 = all killed)
What all share (details): 10 µM unless noted

With `COc1ccc(/C=C2\NC(=S)NC2=O)cc1`, the growth with NCI-H23 lung is 113%; in the experiment on NCI-H226 lung, 100%; with NCI-H322M lung, 95.2%; in the experiment with HOP-62 NSCLC, 83.5%; in the experiment with NCI-H460 lung, 104%; in the experiment with A549/ATCC NSCLC, 107%. The growth in the experiment with 786-0 renal was 109%; in the experiment on COLO 205 colon, 88.2%; with DU-145 prostate, 118%; in the experiment on K-562 leukemia, 117%; in the experiment with MALME-3M melanoma it was 77.5%; in the experiment with MDA-MB-231 breast it was 94.5%. Moreover, the growth with RXF 393 renal is 126%; in the experiment on SF-268 CNS, 106%; in the experiment on SF-295 CNS, 119%; with SF-539 CNS, 98.3%; in the experiment on UACC-257 melanoma, 106%; in the experiment on M14 melanoma, 100%. In addition, in the experiment on HCT-15 colon, the growth is 93.5%.

With `CN(C)c1ccc(/C=C\c2ccnc3ccccc23)cc1`, the growth is 13.1% with NCI-H23 lung; 39% in the experiment with NCI-H226 lung; 90.6% in the experiment on NCI-H322M lung; 82% with HOP-62 NSCLC; 86.9% in the experiment on NCI-H460 lung; -7.89% (active) in the experiment with NCI-H522 lung. In addition, the growth was 65.1% in the experiment on 786-0 renal; 81.2% in the experiment on COLO 205 colon; 85.1% in the experiment on DU-145 prostate; 26.8% with K-562 leukemia; 84.8% in the experiment on MALME-3M melanoma; 70.3% in the experiment on MDA-MB-231 breast. The growth is 92.1% in the experiment with SF-268 CNS; 61.6% with SF-295 CNS; 78.3% with SF-539 CNS; 80.9% in the experiment with UACC-257 melanoma; 83.9% in the experiment on M14 melanoma; 58.5% in the experiment with HCT-15 colon.

Regarding `C/C(=N\N1CC(=O)NC1=O)c1ccc([N+](=O)[O-])o1`, the growth with NCI-H23 lung is 101%; in the experiment with NCI-H226 lung, 106%; in the experiment on NCI-H322M lung, 121%; in the experiment with HOP-62 NSCLC, 120%; in the experiment on NCI-H460 lung it was 94.6%; in the experiment with A549/ATCC NSCLC, 97.3%. The growth in the experiment with 786-0 renal is 103%; with COLO 205 colon, 108%; in the experiment with DU-145 prostate, 98.8%; in the experiment with K-562 leukemia it was 90.6%; in the experiment with MALME-3M melanoma, 114%; with MDA-MB-231 breast, 106%. For the same molecule, the growth was 128% in the experiment with RXF 393 renal; 84.7% in the experiment with SF-268 CNS; 104% with SF-295 CNS; 108% with SF-539 CNS; 81.9% with UACC-257 melanoma; 103% in the experiment with M14 melanoma. In addition, the growth in the experiment with HCT-15 colon is 115%.

Consider `O=C(O)C(=O)O`, for which the growth is 15.2% in the experiment with NCI-H23 lung; 96.6% in the experiment on NCI-H226 lung; 95.2% in the experiment on NCI-H322M lung; 108% in the experiment with HOP-62 NSCLC; 111% in the experiment on NCI-H460 lung; 33.1% in the experiment on NCI-H522 lung. Further, the growth is 96.9% with 786-0 renal; 108% with COLO 205 colon; 99.6% in the experiment with DU-145 prostate; 116% with K-562 leukemia; 108% in the experiment on MALME-3M melanoma; 102% in the experiment with MDA-MB-231 breast. The growth in the experiment on SF-268 CNS was 108%; in the experiment on SF-295 CNS, 110%; in the experiment on SF-539 CNS it was 94.8%; in the experiment on M14 melanoma, 109%; with HCT-15 colon, 95%.

Consider `CO[C@H]1/C=C/O[C@@]2(C)Oc3c(C)c(O)c4c(O)c(c(/C=N/N5C(C)CN(Cc6ccccc6)CC5C)c(O)c4c3C2=O)NC(=O)/C(C)=C\C=C\[C@H](C)[C@H](O)[C@@H](C)[C@@H](O)[C@@H](C)[C@H](OC(C)=O)[C@@H]1C` (some centres not stated), for which the growth in the experiment on NCI-H23 lung is 14.7%; in the experiment on NCI-H226 lung, 68.1%; in the experiment with NCI-H322M lung, 121%; with HOP-62 NSCLC, 89.1%; in the experiment on NCI-H460 lung, 54.9%; in the experiment with NCI-H522 lung, -12.5% (active). Further, the growth is 68.7% in the experiment on 786-0 renal; 80.1% in the experiment on COLO 205 colon; 81.6% in the experiment on DU-145 prostate; 203% in the experiment on K-562 leukemia; 108% in the experiment with MALME-3M melanoma; 102% in the experiment on MDA-MB-231 breast. The growth in the experiment with SF-268 CNS is 92.6%; in the experiment with SF-295 CNS it was 41.1%; with SF-539 CNS, 85.8%; in the experiment with UACC-257 melanoma, 117%; with M14 melanoma, 89.9%; in the experiment with HCT-15 colon, 57.5%.

Consider `CCC1=C(c2ccc(OC)cc2)C(C)Oc2cc(OC(C)=O)ccc21` (configuration not stated), for which the growth in the experiment with NCI-H23 lung was 82%; in the experiment on NCI-H226 lung it was 83.1%; in the experiment on NCI-H322M lung it was 116%; in the experiment on HOP-62 NSCLC, 99.7%; with NCI-H460 lung it was 93%; with NCI-H522 lung, 78.8%. Besides, the growth was 101% in the experiment with 786-0 renal; 103% with COLO 205 colon; 102% in the experiment with DU-145 prostate; 50.2% with K-562 leukemia; 98% in the experiment with MALME-3M melanoma; 90.4% with MDA-MB-231 breast. Also, the growth in the experiment with RXF 393 renal was 85.3%; in the experiment with SF-268 CNS, 86.9%; in the experiment on SF-295 CNS it was 99.4%; with SF-539 CNS it was 84.3%; with M14 melanoma, 83.4%; in the experiment on HCT-15 colon, 85.5%.

On to `C[C@]12C[C@H](O)[C@H]3[C@@H](CCC4=CC(=O)CC[C@@]43C)[C@@H]1CC[C@@H]2C(=O)CO`, for which the growth was 11% with NCI-H23 lung; 79.5% in the experiment on NCI-H226 lung; 105% in the experiment on NCI-H322M lung; 102% in the experiment on HOP-62 NSCLC; 103% in the experiment with NCI-H460 lung; 16% with NCI-H522 lung. The growth with 786-0 renal is 101%; with COLO 205 colon, 96%; in the experiment with DU-145 prostate, 108%; with K-562 leukemia it was 66.7%; in the experiment on MALME-3M melanoma, 95.3%; in the experiment with MDA-MB-231 breast it was 80.5%. For the same molecule, the growth in the experiment on SF-268 CNS was 98.8%; in the experiment on SF-295 CNS, 126%; in the experiment with SF-539 CNS it was 89.3%; in the experiment with M14 melanoma it was 107%; in the experiment with HCT-15 colon, 92%.

In the case of `Cn1cnc([N+](=O)[O-])c1S(=O)(=O)Oc1ccc(Cl)cc1`, the growth was 96% with NCI-H23 lung; 97.8% in the experiment on NCI-H226 lung; 104% in the experiment on NCI-H322M lung; 92.3% with HOP-62 NSCLC; 103% in the experiment on NCI-H460 lung; 96% in the experiment with A549/ATCC NSCLC. In addition, the growth with 786-0 renal was 94.4%; in the experiment with COLO 205 colon, -90% (active); with DU-145 prostate it was 81.5%; with K-562 leukemia, 16.1%; in the experiment with MALME-3M melanoma, -70.4% (active); in the experiment with MDA-MB-231 breast it was 65.4%. In addition, the growth is 81.8% in the experiment with RXF 393 renal; 93% with SF-268 CNS; 94.5% in the experiment on SF-295 CNS; 81.4% in the experiment with SF-539 CNS; 57% with UACC-257 melanoma; 61% in the experiment on M14 melanoma. Moreover, the growth in the experiment on HCT-15 colon was 59%.

Turning to `Nc1nc(Cl)c2[nH]cnc2n1`, the growth with NCI-H23 lung was 87%; with NCI-H226 lung, 101%; in the experiment on NCI-H322M lung it was 93.1%; in the experiment with HOP-62 NSCLC, 95.2%; with NCI-H460 lung, 86.9%; in the experiment with NCI-H522 lung it was 96.2%. Also, the growth is 96.8% with 786-0 renal; 103% with COLO 205 colon; 119% in the experiment with DU-145 prostate; 118% in the experiment with K-562 leukemia; 94.4% in the experiment on MALME-3M melanoma; 111% in the experiment on MDA-MB-231 breast. Moreover, the growth is 101% in the experiment with SF-268 CNS; 93.7% with SF-295 CNS; 97.4% in the experiment with SF-539 CNS; 97.7% in the experiment with M14 melanoma; 103% in the experiment with HCT-15 colon.
